Source: PubChem (National Center for Advancing Translational Sciences (NCATS))
Shown are actives, neighbours in structure and some others; about 12% of the full set was active somewhere.
JMJD2A Tudor – qHTS Assay for Inhibitors of JMJD2A-Tudor Domain. Lysine-specific demethylase 4A (Homo sapiens), O75164. AlphaScreen JMJD2A-Tudor / H3K4me3 peptide binding. Potency, µM (doses to about 114 µM), most hits filed as inhibitors. 390,000 tested, 4.4% active; further: nearly all actives have a fitted effect of over 50% in size
HP1b chromo inh – HTS for Inhibitors of HP1-beta Chromodomain Interactions with Methylated Histone Tails; Chromobox protein homolog 1 (Homo sapiens), P83916; AlphaScreen HP1-beta / biotin-H3K9me3 peptide binding; Potency, µM (top dose mostly 114 µM), usual class: inhibitors; 390,000 tested, 0.56% active; further: nearly all actives have a fitted effect of over 70% in size
Target sequence (P83916 whole entry, looked up): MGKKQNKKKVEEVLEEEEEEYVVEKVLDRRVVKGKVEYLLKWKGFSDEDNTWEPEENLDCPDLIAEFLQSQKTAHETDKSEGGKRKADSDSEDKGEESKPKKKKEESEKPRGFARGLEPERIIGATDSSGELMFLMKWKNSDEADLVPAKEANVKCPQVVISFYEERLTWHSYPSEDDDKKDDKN
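Compound inhibition of the preformed complex between 50 nM HP1-beta and 50 nM biotinylated H3K9me3 peptide was read by AlphaScreen. Buffer was PBS pH 7.4 with 0.01% Tween-20. Incubations ran 30 min at room temperature, with 10 ug/mL donor/acceptor beads.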
BAZ2B inh – qHTS Assay for Inhibitors of BAZ2B. AID 504333, 2011. Potency, µM (series often up to 114 µM), hits mostly inhibitors. AlphaScreen BAZ2B-H3K14Ac peptide displacement. Bromodomain adjacent to zinc finger domain protein 2B (Homo sapiens), Q9UIF8. 360,000 tested, 4.4% active; further: nearly all actives have a fitted effect of over 60% in size
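BAZ2B 50 nM plus b-H3(5-23)K14Ac 50 nM, PBS pH 7.4/0.01% Tween-20, 30 min RT; compound added (max 110 uM), 30 min RT; streptavidin donor/Ni-chelate acceptor beads 10 ug/mL final, 20 min dark; AlphaScreen read.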
Sfp inh – qHTS Assay for Inhibitors of Bacillus subtilis Sfp phosphopantetheinyl transferase (PPTase); 4'-phosphopantetheinyl transferase ffp (Bacillus subtilis), Q9F4F7; Potency, µM, usual class: inhibitors; AID 1490, 2009; 310,000 tested, 3.5% active; Biochemical Sfp PPTase activity, qHTS;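 further: the enzyme is Sfp with the accession as filed and its product quenches rhodamine fluorescence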
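Step 1, compound plus 15 nM Sfp-PPTase, 15 min, room temperature. Step 2, add rhodamine-CoA (5 uM) and BHQ-2-YbbR (12.5 uM). Step 3, read 525/598 nm fluorescence at 0 and 30 min.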
G9a inh – qHTS Assay for Inhibitors of Histone Lysine Methyltransferase G9a. Histone-lysine N-methyltransferase EHMT2 (Homo sapiens), Q96KQ7. G9a H3K9 monomethylation, AlphaScreen, 2 h. Potency, µM (titrated, usually from 102 µM), actives largely listed as inhibitors. 350,000 tested, 8.8% active. AID 504332, 2011; further: nearly all actives have a fitted effect of over 75% in size
Target sequence (Q96KQ7 913-1193 limits assumed): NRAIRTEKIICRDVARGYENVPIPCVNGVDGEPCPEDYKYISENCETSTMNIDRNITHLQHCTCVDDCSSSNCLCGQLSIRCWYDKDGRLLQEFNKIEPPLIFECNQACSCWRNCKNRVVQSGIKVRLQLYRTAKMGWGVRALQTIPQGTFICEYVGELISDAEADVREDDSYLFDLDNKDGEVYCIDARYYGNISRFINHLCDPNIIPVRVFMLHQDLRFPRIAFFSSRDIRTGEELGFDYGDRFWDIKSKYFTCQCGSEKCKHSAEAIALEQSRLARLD
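Readings reflect AlphaScreen signal from monomethyl-H3K9 antibody detection. HMT at 20 nM; substrate b-H3K9 500 nM; cofactor SAM 20 uM; 2 h RT reaction; compounds tested as titrations in qHTS with 15 min preincubation.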
A number is an active result; 0 = inactive; ? = inconclusive; - = not tested or not shown; ! = not active in a repeat; [ ] = remark or other dose. The call rests on the fitted dose curve; in most records, active means well fitted curve in the direction sought with a large enough effect; inconclusive means small, poorly fitted or top-dose-only effect, or another doubt; inactive means no such curve, though single readings can be large; an effect the other way counts as inactive or inconclusive.

SMILES | JMJD2A Tudor | HP1b chromo inh | BAZ2B inh | Sfp inh | G9a inh
Cc1c(Cl)cccc1NC(=O)c1ccc2c(c1)CCN2S(=O)(=O)c1ccccc1 | 0 | 0 | 0 | - | 0
O=C(NCC(c1ccco1)N1CCc2ccccc21)c1ccccc1Br (stereo not drawn) | ? | 0 | ? | - | 0[0.501 µM]
c1ccc(OCCOCCN2CCc3ccccc3C2)cc1 | 0 | 0 | 0 | 0 | 0
COc1ccc(NC2=C(NCCO)C(=O)c3ccccc3C2=O)cc1 | ? | 15.8µM | 22.4µM | 0 | 14.1µM
Cc1cccc(OCc2n[nH]c(=S)n2C2CCCCC2)c1 | ? | 0 | 0 | 0 | 1.8µM
CC1CCC2C(=O)N3C(CCC(C)[C@H]3c3cccc(N4CCCC4=O)c3)C(=O)N2C1c1cccc(N2CCCC2=O)c1 (stereo partly drawn) | - | - | - | 0 | -
O=C(CSc1nnc(CN2CCOCC2)n1-c1ccccc1)N1CCc2ccccc21 | 0 | 0 | 0 | 0 | 0[12.7 µM]
O=C(O)CNS(=O)(=O)Cc1ccccc1 | 0 | 0 | 0 | 0 | 0
Nc1ccc2c(c1)C(=O)C(=O)c1ccccc1-2 | ? | 20µM | ? | 0 | 0[0.501 µM]
C/C(=N\NC(=S)NCCc1ccccc1)c1cccs1 | ? | ? | 35µM | 0 | ?
CCCCOc1ccc(C(=O)NCC(=O)NCC(c2ccc(F)cc2)N2CCOCC2)cc1 (stereo not drawn) | 0 | 0 | 0 | - | 0[2.33 µM]
COc1cc(NC(=O)C(Cc2ccccc2)NS(=O)(=O)c2cccs2)cc(OC)c1 (stereo not drawn) | 0 | 0 | 0 | - | 0
Cc1ccccc1CNC(=O)C(=O)NCC(c1ccc2c(c1)OCO2)N1CCOCC1 (stereo not drawn) | 0 | 0 | 0 | - | 0
Cc1[nH]n(-c2ccccc2)c(=O)c1C=Nc1ccc2[nH]c(=O)[nH]c2c1 | 0 | 0 | 0 | 0 | ?
CCCNC(=O)CCCCn1c(=S)[nH]c2c([nH]c3ccc(OC)cc32)c1=O | ? | ? | 0 | 0 | 0
CCCn1c(-c2ccc(F)cc2)nc2c(NCC(C)(C)CN(C)C)nc(C)nc21 | - | - | - | 0 | -
NC(N)=NS(=O)(=O)c1ccc(NC(=S)NC(=O)c2sc3ccccc3c2Cl)cc1 | 0 | 0 | 0 | 56µM | ?
O=C(COc1ccc(/C=C2/NC(=O)NC2=O)cc1)Nc1ccc(F)cc1 | 0 | 0 | ? | 0 | 0
COC(=O)/C=C1\N/C(=N\c2nc(C)cc(C)n2)N(c2ccccc2)C1=O | 0 | 0 | 0 | 0 | 0
Cc1ccc(C)n1/N=C1/NC(=O)CS1 | 79µM | 0 | 0 | ? | 0
Cc1ccc(C(c2ccc(C)o2)c2cccc([N+](=O)[O-])c2O)o1 | 50µM | ? | 40µM | ? | 40µM
Cc1cc(C(=O)NNC(=S)Nc2ccccc2)nn1C | 0[11.4 µM] | 0 | 0 | 0 | 31.6µM
CCN(CC)CCCN1C(=O)C(O)=C(C(=O)c2ccc(C)o2)C1c1ccc(C)o1 (stereo not drawn) | ? | 0 | 0 | 0 | 20µM
C[C@H](NC(=O)c1nc[nH]c1C(=O)N[C@@H](C)c1ccccc1)c1ccccc1 | 0 | 0 | 0 | - | 0[2.33 µM]
Cc1csc(NC(=O)c2cccnc2Cl)n1 | 0 | 0 | - | - | -
SMILES | JMJD2A Tudor | HP1b chromo inh | BAZ2B inh | Sfp inh | G9a inh
COc1ccc2[nH]c3c(=O)n(CCCCC(=O)N4CCCC4)c(=S)[nH]c3c2c1 | 3.5µM | 0 | 0 | 0 | 2.2µM
Cc1ccc(Nc2nc(C(=O)N3CCC(C(=O)N4CCN(C)CC4)CC3)cs2)cc1 | ? | 0 | 0 | 0 | 50µM
CN1CCc2nc(SCCOc3ccccc3)c(C#N)cc2C1 | 0 | 0 | 0 | 0 | ?
COc1ccccc1N1CCN(C(=O)c2noc(C)c2[N+](=O)[O-])CC1 | 0 | 0 | 0 | 0 | 56µM
Cc1nnsc1C(=O)N1CCCC(Nc2ccc(C(C)C)cc2)C1 (stereo not drawn) | 0 | 0 | 0 | 0 | ?
O=C(/C=C/c1ccco1)Nc1cccc(C(=O)Nc2ccccc2C(=O)O)c1 | 79.4µM | 0 | ? | 56.2µM | -
COc1cc(CNc2ccc(N3CCCC3)cc2)cc(Cl)c1OC | 10µM | 14.1µM | 35.5µM | 14.1µM | 3.55µM
O=C(CSc1ncnc2c1nnn2Cc1ccccc1)NC1CCCC1 | 0 | 0 | 0 | 0 | 0
CCCCSc1nc2c(c(=O)[nH]c(=O)n2C)n1CCc1ccccc1 | 0 | 0 | 0 | 0 | ?
Cc1cc(C(F)F)n2nc(C(=O)Nc3cc(Cl)ccc3C)nc2n1 | 0 | 0 | 0 | - | 0
CCn1c2ccccc2c2nnc(N3CCN(c4ccc(OC)cc4)CC3)nc21 | 0 | 0 | 0 | - | 0
Cc1cc(N2CCN(c3ccccc3)CC2)n2cnnc2n1 | 0 | 0 | 0 | - | 0
COc1ccccc1CNC(=O)CCC(=O)N1CC2CCCN2c2ccccc21 (stereo not drawn) | 0 | 0 | 0 | - | 0
COCCn1c(=O)c(-c2cc(F)cc(F)c2)nc2cnc(Oc3cccc(Cl)c3)nc21 | - | - | - | 0 | 0[12.7 µM]
CCCc1nn(-c2ccccc2)c2c1C(c1cccs1)C(C#N)=C(N)O2 (stereo not drawn) | ? | 0 | 40µM | 0 | ?
O=c1cc(-c2ccccc2)n2c(SCc3ccc(Br)cc3)nnc2[nH]1 | 0 | 0 | 0 | - | ?
c1ccc2[nH]c(CN3CCCCCC3)nc2c1 | 0 | 0 | 0 | 0 | 28µM
COc1ccc(CCNC(=O)c2cnc3sc(N4CCC(C)CC4)nn3c2=O)cc1OC | 0 | 0 | 0 | - | 0
O=C(N/N=C/c1ccc(O)c(O)c1O)/C(=C/c1ccc([N+](=O)[O-])cc1)NC(=O)c1ccccc1 | 31.6µM | 25.1µM | ? | 44.7µM | 1.58µM
CCOC(=O)N1CCN(C(=O)C(C)(C)Oc2ccc(Cl)cc2)CC1 | 0 | 0 | 0 | 0 | ?
COc1ccc(C/C(C)=N/Nc2nc(C)cc(=O)[nH]2)cc1 | 0 | 0 | 0 | 50.1µM | 39.8µM
CCOc1ccccc1OCC(=O)Nc1cc(S(=O)(=O)N2CCCCC2)ccc1N1CCN(CC)CC1 | 0 | 0 | 0 | - | 3.5µM
O=S(=O)(c1cc(Cl)cc(Cl)c1)N1CCN(c2nc(-c3cccs3)nc3ccccc23)CC1 | 0 | 0 | - | - | -
Cc1ccc(C2C(C(=O)c3ccco3)=C(O)C(=O)N2c2nnc(C)s2)cc1 (stereo not drawn) | 79µM | 0 | 0 | 89µM | -
C=CCc1ccc(OCCCCNC(C)CC)c(OC)c1 (stereo not drawn) | 14µM | 0 | 0 | 0 | 14µM
CC(C)c1ccc(NS(=O)(=O)c2ccc(N3C(=O)CCC3=O)cc2)cc1 | 0 | 0 | 0 | 0 | -
Cc1ccc(/C=N/NC(=O)c2nnn(-c3nonc3N)c2CNc2ccccc2)cc1 | 22µM | 0 | 0 | 0 | 0
CCOc1ccc(CN2CCNC(=O)C2CC(=O)N(C)Cc2nonc2C)cc1 (stereo not drawn) | 0 | 0 | 0 | 0 | 50µM
